One assay relates to FES. Also noted: species or system human, MV4-11 + K-562 + COLO205 + SK-N-BE2 + OVCAR-8. Particulars: read-out: apparent Kd, compound concentrations: 100 nM and 1000 nM (sheet 'Samples'), n = 1.
The subject of a further assay is LIMK1. The arrangement: species or system human, MV4-11 + K-562 + COLO205 + SK-N-BE2 + OVCAR-8. The settings on record: read-out: apparent Kd, compound concentrations: 100 nM and 1000 nM (sheet 'Samples'), n = 1.
For another assay, the system named is MAP3K4. Also noted: species or system human, MV4-11 + K-562 + COLO205 + SK-N-BE2 + OVCAR-8. The settings on record: read-out: apparent Kd, n = 1.
The next assay has as its system MET. Also noted: species or system human, MV4-11 + K-562 + COLO205 + SK-N-BE2 + OVCAR-8. Particulars: read-out: apparent Kd, n = 1.
The test system of a further assay is NEK1. Also noted: species or system human, MV4-11 + K-562 + COLO205 + SK-N-BE2 + OVCAR-8. The settings on record: read-out: apparent Kd, compound concentrations: 100 nM and 1000 nM (sheet 'Samples'), n = 1.
In the next assay the test system is PLK1. Also noted: species or system human, MV4-11 + K-562 + COLO205 + SK-N-BE2 + OVCAR-8. The settings on record: read-out: apparent Kd; compound concentrations: 100 nM and 1000 nM (sheet 'Samples'), CATDS: 1.2041031249847799E-2; n = 1.
In a further assay the test system is WEE1. The arrangement: species or system human, MV4-11 + K-562 + COLO205 + SK-N-BE2 + OVCAR-8. The settings on record: read-out: apparent Kd, n = 1.
A further assay has as its system CSNK2A1. Particulars: hek293t cells.
For the next assay, the system named is EGFR. The arrangement: species or system human, MV4-11 + K-562 + COLO205 + SK-N-BE2 + OVCAR-8. Particulars: read-out: apparent Kd, n = 1.
A further assay relates to ACAD8. Also noted: species or system human, MV4-11 + K-562 + COLO205 + SK-N-BE2 + OVCAR-8. Particulars: read-out: apparent Kd; compound concentrations: 100 nM and 1000 nM (sheet 'Samples'), CATDS: 3.4609202589527301E-3; n = 1.
The next assay relates to BMPR2. The arrangement: species or system human, MV4-11 + K-562 + COLO205 + SK-N-BE2 + OVCAR-8. Particulars: read-out: apparent Kd; compound concentrations: 100 nM and 1000 nM (sheet 'Samples'), CATDS: 4.3596889964012502E-3; n = 1.
In the next assay the test system is CDK13. The arrangement: species or system human, MV4-11 + K-562 + COLO205 + SK-N-BE2 + OVCAR-8. Particulars: read-out: apparent Kd, compound concentrations: 100 nM and 1000 nM (sheet 'Samples'), n = 1.
The next assay concerns MAP2K6. The arrangement: species or system human, MV4-11 + K-562 + COLO205 + SK-N-BE2 + OVCAR-8. Particulars: read-out: apparent Kd; compound concentrations: 100 nM and 1000 nM (sheet 'Samples'), CATDS: 4.6544489898713796E-3; n = 1.
In another assay the test system is MST1R. The arrangement: species or system human, MV4-11 + K-562 + COLO205 + SK-N-BE2 + OVCAR-8. The settings on record: read-out: apparent Kd; compound concentrations: 100 nM and 1000 nM (sheet 'Samples'), CATDS: 4.6001362310290703E-3; n = 1.
For a further assay, the system named is NEK3. Also noted: species or system human, MV4-11 + K-562 + COLO205 + SK-N-BE2 + OVCAR-8. Particulars: read-out: apparent Kd, n = 1.
For another assay, the system named is TAOK3. Also noted: species or system human, MV4-11 + K-562 + COLO205 + SK-N-BE2 + OVCAR-8. The settings on record: read-out: apparent Kd; compound concentrations: 100 nM and 1000 nM (sheet 'Samples'), CATDS: 4.5729665408397397E-3; n = 1.
In the next assay the test system is VDAC3. Also noted: species or system human, MV4-11 + K-562 + COLO205 + SK-N-BE2 + OVCAR-8. Particulars: read-out: apparent Kd; compound concentrations: 100 nM and 1000 nM (sheet 'Samples'), CATDS: 4.6944952504306397E-3; n = 1.
The next assay relates to ACOX1. The arrangement: species or system human, MV4-11 + K-562 + COLO205 + SK-N-BE2 + OVCAR-8. Particulars: read-out: apparent Kd; compound concentrations:100 nM and 1000 nM (sheet 'Samples'); n = 1.
A further assay relates to PDXK. Also noted: species or system human, MV4-11 + K-562 + COLO205 + SK-N-BE2 + OVCAR-8. The settings on record: read-out: apparent Kd; compound concentrations: 100 nM and 1000 nM (sheet 'Samples'), CATDS: 3.03985195702474E-2; n = 1.
A further assay has as its system ADCK3. The arrangement: species or system human, MV4-11 + K-562 + COLO205 + SK-N-BE2 + OVCAR-8. Particulars: read-out: apparent Kd; compound concentrations: 100 nM and 1000 nM (sheet 'Samples'), CATDS: 0.16822822033669799; n = 1.
[1] abbreviates: compound concentrations:100 nM and 1000 nM (sheet 'Samples').

Read-outs that look alike come from different tables or passages of the source.

With `COc1ccc(Nc2ncc(C#N)c(Nc3ccccc3C(N)=O)n2)cc1N1CCN(C)CC1.Cl` [GSK1558669A], the potency estimated from few doses was 387 nM with FES (CATDS: 8.0815646455300594E-3); 1380 nM with LIMK1 (CATDS: 6.2092464562502302E-3); 57.9 nM in the assay on MAP3K4 (compound concentrations: 100 nM and 1000 nM (sheet 'Samples'), CATDS: 1.60153050048602E-2); 1600 nM with MET (compound concentrations: 100 nM and 1000 nM (sheet 'Samples'), CATDS: 6.0762727664259702E-3); 272 nM with NEK1 (CATDS: 8.9161421311332902E-3); 113 nM in the assay on PLK1. Also, the potency estimated from few doses in the assay with WEE1 (compound concentrations: 100 nM and 1000 nM (sheet 'Samples'), CATDS: 4.3913811824171201E-2) was 10.4 nM.
In the case of `COc1cc(Nc2ncc3c(C)nc(-c4cc5ccccc5[nH]4)n3n2)cc(OC)c1OC` [GW869516X], the IC50 in the assay on CSNK2A1 (read-out: Average, SD, n = 2) stood at 446 nM; in the assay on CSNK2A1 (read-out: Rep 1), 471 nM; in the assay with CSNK2A1 (read-out: Rep 2), 421 nM.
With `CNC(=O)c1ccccc1Nc1nc(Nc2ccc(N3CCOCC3)cc2)ncc1Cl.Cl` [GSK1576028A], the potency estimated from few doses in the assay on EGFR (setting [1]) is 580 nM; in the assay with MAP3K4 (setting [1]), 1690 nM; with MET (setting [1]), 68.1 nM; with WEE1 (setting [1]) it was 20.5 nM.
As for `Cn1ncc2c(N)ncnc21` [SKF-18267], the potency estimated from few doses in the assay on ACAD8 was 2010 nM; in the assay on BMPR2, 1090 nM; in the assay on CDK13 (CATDS: 3.42159578661501E-3), 2090 nM; with EGFR (compound concentrations: 100 nM and 1000 nM (sheet 'Samples'), CATDS: 3.5324220214717501E-3) it was 1890 nM; in the assay on FES (CATDS: 5.1575309929755304E-3), 766 nM; in the assay on LIMK1 (CATDS: 4.4629455520233396E-3), 1030 nM. The potency estimated from few doses in the assay with MAP2K6 was 943 nM; in the assay with MAP3K4 (compound concentrations: 100 nM and 1000 nM (sheet 'Samples'), CATDS: 4.0015325722358502E-3) it was 1340 nM; with MET (compound concentrations: 100 nM and 1000 nM (sheet 'Samples'), CATDS: 4.2018834707484203E-3), 1190 nM; in the assay with MST1R, 967 nM; with NEK1 (CATDS: 3.5725639465568099E-3) it was 1820 nM; with NEK3 (compound concentrations: 100 nM and 1000 nM (sheet 'Samples'), CATDS: 4.0159133314047798E-3), 1320 nM. The potency estimated from few doses in the assay with TAOK3 was 979 nM; in the assay on VDAC3 it was 926 nM; in the assay on WEE1 (compound concentrations: 100 nM and 1000 nM (sheet 'Samples'), CATDS: 4.2054880043609797E-3) it was 1180 nM.
Regarding `Cc1cccc2c(-c3ccncn3)c(-c3ccc(F)cc3)nn12` [GW515532X], in the assay with CDK13 (CATDS: 0.21960096407146401), the potency estimated from few doses is 1800 nM.
With `Cc1cccc(Nc2nc(N[C@H]3CCCC[C@H]3N)ncc2C(N)=O)c1.Cl` [GSK986310C], in the assay on ACOX1, the potency estimated from few doses is 1340 nM.
On to `CN(c1ccc(NC(=O)N2CCN(CCCN3CCOCC3)CC2)cc1)c1ccnc(Nc2ccc(CS(C)(=O)=O)cc2)n1.Cl` [GW830899A], for which the potency estimated from few doses in the assay with EGFR (compound concentrations: 100 nM and 1000 nM (sheet 'Samples'), CATDS: 1.7872150639672801E-2) is 2150 nM; in the assay on PDXK, 617 nM.
With `O=C1N=C(NCCc2ccc(Cl)cc2)S/C1=C\c1ccc2ncccc2c1` [RO4498479-000], the potency estimated from few doses with EGFR (compound concentrations: 100 nM and 1000 nM (sheet 'Samples'), CATDS: 6.9080879323699202E-3) is 1730 nM; in the assay with FES (CATDS: 7.5853712865523596E-3), 1210 nM.
On to `CN(C)CC(O)COc1ccc(Nc2nccc(-c3cnn4nc(N5CCOCC5)ccc34)n2)cc1` (stereo not shown) [GW767488X], for which the potency estimated from few doses in the assay with NEK3 (setting [1]) was 467 nM.
For the molecule `CS(=O)(=O)Nc1cccc(-c2ccc3c(NC(=O)C4CC4)n[nH]c3c2)c1` [SB-742864], the potency estimated from few doses in the assay with ADCK3 was 659 nM.

Source of the values: paper PMC11062922 (Nature Chemical Biology, 2023).
